Experimental data as given in PubChem BioAssay (NCATS).
Inconclusive results are not listed. The source made the active and inactive calls. Calls follow the shape of the dose curve; as a rule, active = well fitted cell-killing curve with a large enough effect; inconclusive = small, poorly fitted or top-dose-only effect, or effect the other way; inactive = flat fitted curve, though single readings scatter.

Legend:
Assay in all cases: Primary qHTS to identify gynecologic anti-cancer compounds using libraries of approved drugs and bioactive compounds (AID 1345084); also: nearly all actives have a fitted effect of over 55% in size
Hek293T = details: Gynecologic cancer cell panel viability, ATPlite luminescence, 48 h, control line for the selectivity index; series mostly up to 57.5 µM
Outline: (§1)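 Cells, 1,000 per well, were allowed to settle for 16 h at 37 C before compound addition. Five concentrations were tested for 48 h, and viability was read by ATPlite luminescence after 15 min at room temperature.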

JEG-3 = details: Gynecologic cancer cell panel viability, ATPlite luminescence, 48 h; series mostly up to 57.5 µM
Outline: as §1

OV90 = details: Gynecologic cancer cell panel viability, ATPlite luminescence, 48 h; series mostly up to 57.5 µM
Outline: as §1

PA-1 = details: Gynecologic cancer cell panel viability, ATPlite luminescence, 48 h; series mostly up to 57.5 µM
Outline: as §1

SKOV3 = details: Gynecologic cancer cell panel viability, ATPlite luminescence, 48 h; series mostly up to 57.5 µM
Outline: as §1

Tov-21-G = details: Gynecologic cancer cell panel viability, ATPlite luminescence, 48 h; series mostly up to 57.5 µM
Outline: as §1

Tov112D = details: Gynecologic cancer cell panel viability, ATPlite luminescence, 48 h; series mostly up to 57.5 µM
Outline: as §1
% is scaled to controls: 0 for no effect and ±100 for the full control effect.

C=CC(C)(C)c1[nH]c2cccc3c2c1C[C@@H]1[C@@H]3[C@@H](OC(C)=O)[C@H](C)CN1C
inactive: Potency (Hek293T) | Potency (JEG-3) | Potency (OV90) | Potency (PA-1) | Potency (SKOV3) | Potency (Tov-21-G) | Potency (Tov112D)

C[C@H]1C(=O)O[C@H]2[C@H](O)[C@]34C5OC(=O)[C@]3(O[C@@H]3OC(=O)[C@H](O)C34[C@H](C(C)(C)C)[C@H]5O)C12O (stereo partly drawn)
inactive: Potency (Hek293T) | Potency (JEG-3) | Potency (OV90) | Potency (PA-1) | Potency (SKOV3) | Potency (Tov-21-G) | Potency (Tov112D)

C=C(CO)C(=O)O[C@H]1C/C(C)=C/CC/C(CO)=C/[C@H]2OC(=O)C(=C)[C@H]12
inactive: Potency (Hek293T) | Potency (JEG-3) | Potency (OV90) | Potency (PA-1) | Potency (SKOV3) | Potency (Tov-21-G) | Potency (Tov112D)

CN1[C@@H]2CC[C@H]1CC(OC(=O)C1C=Nc3ccccc31)C2 (stereo partly drawn)
inactive: Potency (Hek293T) | Potency (JEG-3) | Potency (OV90) | Potency (PA-1) | Potency (SKOV3) | Potency (Tov-21-G) | Potency (Tov112D)

C=C[C@H]1[C@H](O[C@@H]2O[C@H](CO)[C@@H](O)[C@H](O)[C@H]2O)OC=C2C(=O)OCC[C@H]21
inactive: Potency (Hek293T) | Potency (JEG-3) | Potency (OV90) | Potency (PA-1) | Potency (SKOV3) | Potency (Tov-21-G) | Potency (Tov112D)

COC1CC(O[C@H]2CC[C@@]3(C)C(=CCC4C3C(O)[C@@H](O)[C@]3(C)[C@@H](C(C)=O)CC[C@]43O)C2)OC(C)C1OC1CC(OC)C(OC2OC(C)C(O)C(O)C2O)C(C)O1 (stereo partly drawn)
inactive: activity change, negative = cytotoxicity (Hek293T) -2.86% [at 11.6 µM] | activity change, negative = cytotoxicity (JEG-3) -1.29% [at 11.6 µM] | activity change, negative = cytotoxicity (OV90) -0.104% [at 11.6 µM] | activity change, negative = cytotoxicity (PA-1) -3.19% [at 11.6 µM] | activity change, negative = cytotoxicity (SKOV3) -4.29% [at 11.6 µM] | activity change, negative = cytotoxicity (Tov-21-G) -7.27% [at 11.6 µM] | activity change, negative = cytotoxicity (Tov112D) 3.02% [at 11.6 µM]

C=C1[C@@H]2CC[C@@]3(C)[C@H](c4ccoc4)OC(=O)C[C@]13O[C@H]1CC(=O)C(C)(C)[C@H](C(OC(C)=O)C(=O)OC)[C@]12C (stereo partly drawn)
inactive: Potency (Hek293T) | Potency (JEG-3) | Potency (OV90) | Potency (PA-1) | Potency (SKOV3) | Potency (Tov-21-G) | Potency (Tov112D)

Clc1ccc(N2C[C@H]3CC[C@@H](C2)N3)nn1
inactive: Potency (Hek293T) | Potency (JEG-3) | Potency (OV90) | Potency (PA-1) | Potency (SKOV3) | Potency (Tov-21-G) | Potency (Tov112D)

COC(=O)[C@@]12C(=O)C(C)C(=O)[C@]1(C)C(C)=C[C@H]1[C@]3(C=O)CC[C@H](OC(C)=O)C(C)(C)[C@H]3CC[C@@]12C (stereo partly drawn)
inactive: Potency (Hek293T) | Potency (JEG-3) | Potency (OV90) | Potency (PA-1) | Potency (SKOV3) | Potency (Tov-21-G) | Potency (Tov112D)

C[C@]12CC[C@H]3[C@@H]([C@H](O)CC4=CC(=O)CC[C@@]43C)[C@@H]1CC[C@@H]2O
inactive: Potency (Hek293T) | Potency (JEG-3) | Potency (OV90) | Potency (PA-1) | Potency (SKOV3) | Potency (Tov-21-G) | Potency (Tov112D)

Cc1cn(C[C@H](N)C(=O)O)c(=O)n(Cc2cc(-c3ccccc3)sc2C(=O)O)c1=O
inactive: Potency (Hek293T) | Potency (JEG-3) | Potency (OV90) | Potency (PA-1) | Potency (SKOV3) | Potency (Tov-21-G) | Potency (Tov112D)

COC1CC(=O)C23C(=O)NC(CC(C)C)C2C(C)=C(C)C(OO)C3/C=C(\C)CCC(O)C1O (stereo not drawn)
inactive: Potency (Hek293T) | Potency (JEG-3) | Potency (OV90) | Potency (PA-1) | Potency (SKOV3) | Potency (Tov-21-G) | Potency (Tov112D)

CN1C(=O)N(c2ccc(C#N)c(C(F)(F)F)c2)C(=O)[C@]1(CO)c1ccccc1
inactive: Potency (Hek293T) | Potency (JEG-3) | Potency (OV90) | Potency (PA-1) | Potency (SKOV3) | Potency (Tov-21-G) | Potency (Tov112D)

C/C=C(\C)C(=O)OC1CC2C(CC=C3CC(OC4CC(OC)C(OC5CC(OC)C(OC6OC(C)C(OC7OC(CO)C(O)C(O)C7O)C(OC)C6O)C(C)O5)C(C)O4)CCC32C)C2(O)CCC(C(C)=O)C12C (stereo not drawn)
inactive: activity change, negative = cytotoxicity (Hek293T) 2.23% [at 11.6 µM] | activity change, negative = cytotoxicity (JEG-3) 1.45% [at 11.6 µM] | activity change, negative = cytotoxicity (OV90) 8.31% [at 11.6 µM] | activity change, negative = cytotoxicity (PA-1) -3.75% [at 11.6 µM] | activity change, negative = cytotoxicity (SKOV3) 18.2% [at 11.6 µM] | activity change, negative = cytotoxicity (Tov-21-G) 3.39% [at 11.6 µM] | activity change, negative = cytotoxicity (Tov112D) 3.97% [at 11.6 µM]

CCN1C[C@]2(COC(=O)c3ccccc3N3C(=O)C[C@H](C)C3=O)CC[C@H](OC)[C@@]34[C@@H]5C[C@H]6[C@H](OC)[C@@H]5[C@](O)(C[C@@H]6OC)[C@](O)([C@@H](OC)[C@H]23)[C@@H]14
inactive: Potency (Hek293T) | Potency (JEG-3) | Potency (OV90) | Potency (PA-1) | Potency (SKOV3) | Potency (Tov-21-G) | Potency (Tov112D)

COC(=O)C12C(=O)C(C)(O)C(=O)C1(C)C(C)=CC1C34CCC(OC3=O)C(C)(CO)C4CCC12C (stereo not drawn)
inactive: Potency (Hek293T) | Potency (JEG-3) | Potency (OV90) | Potency (PA-1) | Potency (SKOV3) | Potency (Tov-21-G) | Potency (Tov112D)

COC1=CC(=O)O[C@@H](CCc2ccccc2)C1
inactive: Potency (Hek293T) | Potency (JEG-3) | Potency (OV90) | Potency (PA-1) | Potency (SKOV3) | Potency (Tov-21-G) | Potency (Tov112D)

CC(=O)OC1CC(O)C(C)(C)C2CC(OC(C)=O)C3(C)C(CCC4(C)C(c5ccoc5)C(=O)C5OC543)C12C (stereo not drawn)
inactive: Potency (Hek293T) | Potency (JEG-3) | Potency (OV90) | Potency (PA-1) | Potency (SKOV3) | Potency (Tov-21-G) | Potency (Tov112D)

CCC(C)(OC(C)=O)C(=O)O[C@H]1[C@H](OC(C)=O)C[C@@H]2[C@@](C)([C@@H]3C[C@H]4C=CO[C@H]4O3)[C@H](C)C[C@H](OC(C)=O)[C@@]2(COC(C)=O)[C@@]12CO2 (stereo partly drawn)
inactive: Potency (Hek293T) | Potency (JEG-3) | Potency (OV90) | Potency (PA-1) | Potency (SKOV3) | Potency (Tov-21-G) | Potency (Tov112D)
